Source: PubChem BioAssay AID743446 (Broad Institute, 2014)
Potency and affinity values are given separately. A number with no mark means an inactive call. The rule behind the calls is not given here.

Assay: HEK293 cell cytotoxicity, dose response, cytotoxicity control, plate reader, cherry-picked samples (AID 743446)
Conditions: active compounds read low; at 26 µM unless noted

Structure (SMILES) | max activity
CC(C)CCNC(=O)C(c1ccc(O)cc1)N(Cc1cccs1)C(=O)C1COc2ccccc2O1 (centres undefined) | -16.3%
O=C(NCCOc1ccccc1)[C@@H]1CCCN1C(=O)c1cccs1 | -12.7% [at 0.05 µM]
Cc1ccc(C(=O)NCCc2cccs2)cc1 | 37.3% [at 3 µM]
O=C(CN1C(=O)c2ccccc2S1(=O)=O)c1ccccc1F | 74.6%
Cc1noc(C)c1S(=O)(=O)Nc1ccc2c(c1)C(=O)N([C@H](C)CO)C[C@H](C)[C@H](CN(C)C(=O)Nc1ccc(F)cc1)OCCCC[C@@H](C)O2 | 16.1% [at 0.1 µM]
Cc1ccc2nc(NC(=O)CCCC(=O)O)sc2c1 | 12.5%
CCOc1ccc(C(=O)Nc2cccc(C(=O)O)c2C)cc1Cl | 26.7%
Cc1ccc(Nc2nc(N)c3ccccc3n2)cc1C | -37.4%
COCCn1c(C)cc(C(=O)CSc2nnc3ccccn23)c1C | -15% [at 6 µM]
CCC(=O)Nc1cc2nn(-c3ccc(OC)cc3)nc2cc1C | 0% [setting not given]
Cc1nc2c(OCCC3CCCCC3)cccn2c1N(C)C(=O)CCC1CCCC1 | -22.5% [at 6 µM]
COCCOc1cc(NCc2ccccc2)c2ncn(C(C)C)c2c1 | -9.83% [at 0.1 µM]
Nc1c(C(=O)Nc2cccc(C(=O)O)c2)sc2nc3c(cc12)CCCC3 | -12.6% [at 0.1 µM]
CC1(c2ccccc2Cl)NC(=O)N(CC(=O)N2CCc3ccccc32)C1=O (centres undefined) | 40.9%
